Source: PubChem BioAssay (NCI)
About 83,000 compounds went through this panel and 20% of them were active in at least one assay; those are over-represented in the sample as a whole.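 Step 1: grow cells in 96-well plates. Step 2: add test compound at a single concentration. Step 3: incubate 48 h. Step 4: record percent growth.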 The source made the active and inactive calls. How the source made its calls: active means growth percent below 10; inactive means the rest.

What was measured:
Assay in all cases: NCI-60 one-dose screen, 48 h (100 = growth as untreated, 0 = no growth, -100 = all killed)
NCI-H23 lung = conditions: 10 µM unless noted
786-0 renal = conditions: 10 µM unless noted
DU-145 prostate = conditions: 10 µM unless noted
MDA-MB-231 breast = conditions: 10 µM unless noted
SF-268 CNS = conditions: 10 µM unless noted
SF-539 CNS = conditions: 10 µM unless noted
M14 melanoma = conditions: 10 µM unless noted
HCT-15 colon = conditions: 10 µM
UACC-62 melanoma = conditions: 10 µM unless noted
SK-MEL-28 melanoma = conditions: 10 µM unless noted
ACHN renal = conditions: 10 µM unless noted
OVCAR-5 ovarian = conditions: 10 µM unless noted
OVCAR-3 ovarian = conditions: 10 µM unless noted
NCI/ADR-RES ovarian = conditions: 10 µM unless noted
T-47D breast = conditions: 10 µM unless noted
MDA-MB-435 melanoma = conditions: 10 µM unless noted
SW-620 colon = conditions: 10 µM unless noted
MCF7 breast = conditions: 10 µM unless noted
KM12 colon = conditions: 10 µM unless noted
LOX IMVI melanoma = conditions: 10 µM unless noted

Measured: growth

C=CC(=O)NC(O)C(Cl)(Cl)Cl (centres undefined)
inactive: NCI-H23 lung 105% | 786-0 renal 95.2% | DU-145 prostate 106% | MDA-MB-231 breast 115% | SF-268 CNS 104% | SF-539 CNS 102% | M14 melanoma 98.2% | HCT-15 colon 97.1% | UACC-62 melanoma 101% | SK-MEL-28 melanoma 103% | ACHN renal 99.6% | OVCAR-5 ovarian 107% | OVCAR-3 ovarian 105% | NCI/ADR-RES ovarian 106% | T-47D breast 93.4% | MDA-MB-435 melanoma 105% | SW-620 colon 111% | MCF7 breast 105% | KM12 colon 106%

N#C[Se]CCN1C(=O)C2C(C1=O)[C@H]1C=C[C@@H]2S1 (some centres undefined)
inactive: UACC-62 melanoma 18.9% | OVCAR-5 ovarian 14.7% | T-47D breast 70.7% | SW-620 colon 42.9% | KM12 colon 15.2%
active: NCI-H23 lung -11.7% | 786-0 renal -30.5% | DU-145 prostate -33.3% | MDA-MB-231 breast -40.5% | SF-268 CNS -45.2% | SF-539 CNS -70.5% | M14 melanoma -13.6% | HCT-15 colon -4.75% | LOX IMVI melanoma -46% | SK-MEL-28 melanoma -19.2% | ACHN renal -2.15% | OVCAR-3 ovarian -64.6% | NCI/ADR-RES ovarian -10.7% | MDA-MB-435 melanoma -39.2% | MCF7 breast 5.71%

C[CH2][Pb]([CH2]C)([CH2]C)[O]C(=O)COC
active: NCI-H23 lung -2.61% | 786-0 renal -46.4% | MDA-MB-231 breast 8.7% | SF-268 CNS -14.8% | SF-539 CNS -41.8% | M14 melanoma 9.74% | HCT-15 colon 8.99% | LOX IMVI melanoma -20.8% | OVCAR-5 ovarian -4.48% | OVCAR-3 ovarian -3.39% | NCI/ADR-RES ovarian 4.13% | MDA-MB-435 melanoma -12.3% | SW-620 colon -28.3% | MCF7 breast 0.034% | KM12 colon 5.08%
inactive: DU-145 prostate 10.3% | UACC-62 melanoma 19.3% | SK-MEL-28 melanoma 18.2% | ACHN renal 12.7% | T-47D breast 17.2%
